MCF10A rereplic = A quantitative high throughput screen for small molecules that induce DNA re-replication in MCF 10a normal breast cells; Potency, µM (top dose mostly 46.1 µM), for the others: at the highest dose activity, positive = re-replication, hits mostly activators; 350,000 compounds, 2.9% hits; AID 624296, 2012; MCF 10A DNA re-replication, Hoechst nuclear intensity, 48 h; further: potency means the concentration at half of the fitted maximal effect; % of control where 0% means no effect; nearly all actives have a fitted effect of over 50% in size
TDP1 cell noCPT = qHTS for Inhibitors of human tyrosyl-DNA phosphodiesterase 1 (TDP1): qHTS in cells in absence of CPT. DT40 Tdp1-/- hTDP1 cells, no CPT, ATP luminescence, 48 h. Potency, µM (titrated, usually from 46.2 µM), for inactives: top-dose activity change, negative = growth inhibition, most hits filed as inhibitors. 420,000 compounds, 15% hits; further: potency means the concentration at half of the fitted maximal effect; on the % scale 0 is the no-effect control and ±100 the full control effect; nearly all actives have a fitted effect of over 55% in size
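Growth of hTDP1-complemented DT40 Tdp1-knockout cells is measured by ATP luminescence after at least 48 hr compound exposure at 37 °C, with DMSO substituting for the 20 nM CPT used in the parallel screen.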
SW480 rerep = A quantitative high throughput screen for small molecules that induce DNA re-replication in SW480 colon adenocarcinoma cells | Potency, µM (titrated, usually from 46.1 µM), for the others: top-dose re-replication activation, actives largely listed as activators | AID 624297, 2012 | 340,000 compounds, 1.8% hits | SW480 DNA re-replication, Hoechst DNA content imaging, 48 h; further: potency means the concentration at half of the fitted maximal effect; % of control where 0% means no effect; nearly all actives have a fitted effect of over 55% in size
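Readout is total intensity of Hoechst-stained nuclei, excited at 405 nm and collected at 500-530 nm. Compound treatment lasted 48 hr at 37 C in 5% CO2 before staining.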
IL1B secr inh = qHTS for Inhibitors of Inflammasome Signaling: IL-1-beta AlphaLISA Primary Screen. THP-1 LPS/ATP IL-1B secretion, AlphaLISA, 16 h; active compounds read low. activity change, % at 57.5 µM. 360,000 compounds, 4.7% hits. AID 743279, 2014; in the data active means activity change below about -50%; inconclusive means mostly about -30% to -49%; further: on the % scale 0 is the no-effect control and ±100 the full control effect
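THP-1 cells pretreated 1 hr with compounds (up to 57.5 uM final), then stimulated with LPS (250 ng/mL final) plus ATP (1.25 mM final); secreted IL-1B measured by AlphaLISA after 16 hr, decreased signal indicating inhibition.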
DT40 TDP1 CPT = qHTS for Inhibitors of human tyrosyl-DNA phosphodiesterase 1 (TDP1): qHTS in cells in presence of CPT. chicken DT40 Tdp1-/-;hTDP1 cells + 20 nM CPT, ATP luminescence, 48 h. 420,000 compounds, 12% hits. Potency, µM (series often up to 46.2 µM), for the others: top-dose activity change, negative = growth inhibition, most hits filed as inhibitors. AID 686979, 2013; further: potency means the concentration at half of the fitted maximal effect; on the % scale 0 is the no-effect control and ±100 the full control effect; nearly all actives have a fitted effect of over 55% in size
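Chicken DT40 Tdp1-/- cells complemented with human TDP1, 400 cells/well, exposed to compounds plus 20 nM camptothecin for at least 48 h at 37 C; viability read as ATP content by CellTiter-Glo luminescence.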
BCR signal inh = qHTS Assay to Find Inhibitors of Chronic Active B-Cell Receptor Signaling; 340,000 compounds, 0.05% hits; Potency, µM (series often up to 46.1 µM), without a hit: at the highest dose activity change, negative = inhibition, hits mostly inhibitors; AID 493014, 2011; ABC-DLBCL IkBa-CBG/CBR reporter, luminescence ratio, 4 h; active means well fitted inhibition curve with a large enough effect in the signal ratio, with a control signal flat, not every such curve was filed as active; inconclusive means small, poorly fitted or top-dose-only effect, or effect the other way, or a change in a side signal; the % refers to the signal ratio;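 further: potency means the concentration at half of the fitted maximal effect; plate controls were basal doxycycline-induced cells for no effect and cells given 10 µM MG132 for full effect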
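Cell line TMD8 (human ABC DLBCL), stably expressing tet-inducible CBG68-IkBa fusion and CBR; IMDM/0.5% FBS; cpd up to 46 uM; dox induction, 4 h, 37C/5% CO2; dual luminescence; green/red ratio; MG132 control.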
An asterisk follows results filed as active; ? = inconclusive; / = no result shown; [ ] = another dose, or the depositor's remark. Compounds with a hit are over-represented: about 19% of the library has one in this group of screens. Unless noted, the call rests on the fitted dose curve; in most records, active means well fitted curve in the direction sought with a large enough effect; inconclusive means small, poorly fitted or top-dose-only effect, or another doubt; inactive means no such curve, though single readings can be large; an effect the other way counts as inactive or inconclusive.

SMILES | MCF10A rereplic | TDP1 cell noCPT | SW480 rerep | IL1B secr inh | DT40 TDP1 CPT | BCR signal inh
O=C(CCN1C(=O)/C(=C/c2ccccc2Cl)SC1=S)NC1CCCC1 | 8% | 9.2µM* | -15% | ? | 8.2µM* | -15%
CCn1c(=N)n(CC(O)COc2ccccc2)c2ccccc21 (centres undefined) | / | / | / | / | / | 12%
O=C(Nc1cc2c(cc1C(=O)c1ccccc1Br)OCCO2)c1ccccc1 | / | -54% | / | / | -4% | /
Cc1cc(N/N=C/c2c(O)ccc3ccccc23)nc(-c2ccccc2O)n1 | 3.3µM* | 2.6µM* | 13µM* | 27 | 8.2µM* | ?
CCN(C(=O)CSc1nc2cc(C(=O)OC)ccc2c(=O)n1Cc1ccco1)c1cccc(C)c1 | -2% | ? | -9% | 18 | 21µM* | ?
O=C(/C(=C/c1ccc(Cl)cc1)c1nc2ccccc2[nH]1)c1ccccc1 | 6.5µM* | 7.3µM* | 5.2µM* | -101* | 13µM* | ?
COc1cc(OC)cc(C(=O)NN2CCOCC2)c1 | 1% | 23% | 15% | -6 | -8% | 5%
Cc1ccc(C)c2c1c1ccccc1n2C | 1% | -3% | -24% | / | 2% | 1%
C/C(=N/NS(=O)(=O)c1ccc(Br)cc1)c1cccc(NC(=O)C2CC2)c1 | / | -6% | / | -1 | -17% | /
CCN(c1ccccc1C)S(=O)(=O)c1nnc(NC(=O)c2ccc(OC)c(OC)c2)s1 | / | ? | / | / | -22% | /
CCOC(=O)N1CCC(N(CCOC)C(=O)Nc2ccc(Cl)c(Cl)c2)CC1 | 29% | 10µM* | 15% | -63* | 18µM* | -1%
CC(OC(=O)Cc1c[nH]c2ccccc12)C(=O)Nc1ccccc1F (centres undefined) | 9% | -4% | -2% | 7 | -1% | ?
COc1cc2c(cc1OC)C(c1ccccc1)N(C(=O)c1ccccc1)CC2 (centres undefined) | 7% | ? | 10% | ? | ? | 2%
CC(C)OC(=O)c1cc2c(ccn2C)n1CC(=O)N(Cc1ccccc1)c1ccc(F)cc1 | 6.5µM* | 21µM* | ? | 0 | 16µM* | ?
O=C(NCCCCl)C1CC(=O)N(CCc2ccc(F)cc2)C1 (centres undefined) | -2% | -16% | ? | -12 | 7% | -1%
O=C(CSc1ccccn1)Nc1ccc(NC(=O)CSc2ccccn2)cc1 | -3% | 5% | 4% | 8 | 8% | 4%
O=S(=O)(c1ccc(N2CCCC2)cc1)C(F)(F)F | 2% | 12µM* | -4% | -18 | ? | 10%
COCC1CCCN(C(=O)c2ccc3nc(Cc4cccc(Cl)c4)oc3c2)C1 (centres undefined) | 8% | 15µM* | 2% | -11 | 26µM* | 3%
O=c1/c(=C\c2cccnc2)sc2nc3ccccc3n12 | 5% | ? | -3% | 19 | -11% | 13%
COc1ccccc1-c1cc(NC(=O)COc2ccccc2Cl)n(-c2ccccc2)n1 | / | -21% | / | / | -24% | /
N/C(=N\OCC(=O)Nc1ccc(F)c(Cl)c1)c1ccccc1 | ? | ? | 0% | -2 | 23µM* | 2%
CCC(C)c1ccc(OCC(=O)NNC(=O)C2CCCCC2)cc1 (centres undefined) | 26% | -2% | -6% | -3 | 0% | ?
O=C(N/N=C/c1cc(Cl)ccc1O)C(=O)Nc1ccccc1OC(F)(F)C(F)F | ? | 1.8µM* | ? | 39 | 2.1µM* | ?
C(=C1C=c2ccccc2=C1)c1ccc(N=Nc2ccc(C=C3C=c4ccccc4=C3)cc2)cc1 | / | -11% | / | / | -8% | /
C[C@@H]1CN([C@@H](C)CO)C(=O)c2cc(NC(=O)CCC(F)(F)F)ccc2O[C@H]1CN(C)Cc1ccc(Cl)c(Cl)c1 | ? | ? | 52% | ? | 21µM* | -2%
SMILES | MCF10A rereplic | TDP1 cell noCPT | SW480 rerep | IL1B secr inh | DT40 TDP1 CPT | BCR signal inh
O=C(CCC(=O)N1CCSc2ccccc21)NCCc1ccccc1 | 1% | -25% | -5% | -12 | 3% | 13%
Cc1ccc(C(=O)Nc2ccc(C(=O)OCc3cc(=O)n4c5c(sc4n3)CCCC5)cc2)cc1 | / | -29% | / | / | ? | /
O=C(Nc1cccc(C(F)(F)F)c1)c1noc2c1CCc1ccccc1-2 | / | ? | / | / | 10µM* | /
CC1(C(=O)NCc2ccco2)Cc2c(-c3cccc(C(N)=O)c3)ccnc2O1 (centres undefined) | / | 5.8µM* | / | -57* | 4.1µM* | /
C1=C(C(c2nnnn2C2CCCCC2)N2CCCCC2)COc2ccccc21 (centres undefined) | 14% | 16µM* | -2% | 32 | ? | -2%
COc1cccc(-c2cncnc2NCc2cnc(C)cn2)c1 | / | 3.7µM* | / | / | 4.6µM* | /
CCN(CC)c1ccc(NC(=O)Cn2ncc3c(C)n(Cc4ccccc4F)c(C)c3c2=O)c(C)c1 | 0% | 21µM* | 1% | 21 | ? | 3%
COc1cc(C(=O)Nc2ccc(C)cc2)c2ccccc2n1 | 5.8µM* | 0.73µM* | 21µM* | 104 | 0.82µM* | ?
O=C(CSC1=NCCN1)NC12CC3CC(CC(C3)C1)C2 | ? | 15µM* | 1%[9.22 µM] | -100* | 26µM* | ?
CCCCc1nc(NCCNC(=O)c2ccccc2)c(C#N)c2c1CSC(C)(C)C2 | ? | 13µM* | ? | -22 | 23µM* | ?
COCCN(Cc1cc2cc(C)ccc2nc1Cl)C(=O)Nc1ccccc1OC | -3% | 16µM* | 1% | -5 | 16µM* | -1%
CCn1c(CNc2nc3ccccc3n2C(C)C)nc2ccccc21 | -4% | 10µM* | -1% | -28 | 15µM* | -9%
C[C@H](N[C@@H](C)COc1ccccc1)[C@H](O)c1ccc(O)cc1 | 0%[20.6 µM] | / | 2%[20.6 µM] | / | / | /
Cc1ccc(-n2c(SCC(=O)NCc3ccc(F)cc3)nc3c([nH]c4ccccc43)c2=O)cc1 | / | 23µM* | / | / | 18µM* | /
O=C(O)C(CCCCNS(=O)(=O)c1ccc(F)cc1)NS(=O)(=O)c1ccc(F)cc1 (centres undefined) | -3% | 1% | -20% | -9 | -4% | 1%
CC(CNC(=O)c1ccc2nc(Cc3ccccc3)oc2c1)c1ccccc1 (centres undefined) | / | 16µM* | / | / | ? | /
COc1ccccc1C(=O)NCCC(=O)NCC(c1ccco1)N1CCCC1 (centres undefined) | -5% | 0% | 1% | 9 | 1% | 0%

Compound activity (PubChem)
